Screening data as filed in PubChem.
Pf Dd2 inh – blocks growth of Plasmodium falciparum Dd2 parasites. AID 1159554. P. falciparum Dd2 growth, SYBR Green, 72 h; active compounds read low. activity change, % at 10 µM. 94,000 compounds, 2.3% hits; in the data active means activity change below about -80%; inconclusive means no clear call, values can overlap the other calls
C diff HTS – inhibitors of Clostridium difficile growth; AID 1259249; 86,000 compounds, 0.25% hits; Clostridium difficile clinical isolate growth, OD600, 24 h; active compounds read low; growth activity, negative = inhibition, % at 16 µg/mL (by protocol);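 active means mean growth activity at or below -80% and every replicate also at or below -80%; inconclusive means mean at or below -80% but some replicate above -80%; inactive means mean growth activity above -80%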;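 further: 0% = DMSO wells and -100% = levofloxacin 16 µg/mL wells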
T cruzi growth-1 – blocks T. cruzi growth in NIH3T3 culture; 77,000 compounds, 5.9% hits; inhibition, % at 8.34 µM; T. cruzi beta-gal in NIH3T3, GalScreen luminescence, 90 h;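 active means mean inhibition above about 93%, with at least 55% of replicates each passing it, limit read from the data, passing the limit was not always enough; inconclusive means only one of those two conditions holds; inactive means neither condition holds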
T cruzi growth-2 – inhibitors of T. cruzi proliferation; T. cruzi beta-gal in NIH3T3, GalScreen luminescence, 90 h; shares compounds with T cruzi growth-1; inhibition, % at 8.35 µM; AID 651739; 5,600 compounds, 72% hits;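 active means mean replicate inhibition above about 95% and at least 55% of replicates individually reaching it, limit read from the data; inconclusive means only one of the two criteria is met; inactive means neither criterion is met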
T cruzi growth-3 – Trypanosoma cruzi proliferation inhibition. shares compounds with T cruzi growth-1. T. cruzi beta-gal in NIH3T3, GalScreen luminescence, 90 h. inhibition, % at 2.09 µM. 5,600 compounds, 21% hits. AID 651740;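 active means mean inhibition above about 95%, with at least 55% of replicates also reaching it, limit read from the data; inconclusive means meets just one of the two conditions; inactive means meets neither condition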;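 further: plate controls were neutral control median for no effect and positive control median for full effect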
NIH3T3 tox – kills mouse NIH/3T3 fibroblasts; NIH/3T3 viability, CellTiter-Glo ATP luminescence, 90 h; AID 651742; cytotoxicity (signal decrease), % at 8.35 µM; 5,600 compounds, 14% hits; shares compounds with T cruzi growth-1;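 active means mean signal decrease across replicates above about 35% based on untreated-well scatter, with enough replicates individually passing, limit read from the data; inconclusive means no rule stated though some were filed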;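 further: 0% = median of neutral control wells and 100% = median of positive control wells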
3T3 cytotox 2 – kills mouse NIH/3T3 fibroblasts. AID 651744. shares compounds with T cruzi growth-1. inhibition, % at 24.9 µM. 5,600 compounds, 56% hits. NIH/3T3 viability, CellTiter-Glo ATP luminescence, 90 h;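 active means mean loss of cell viability signal at or above a set limit, and enough replicates individually reaching it; inconclusive means meets only the mean limit or only the replicate share; inactive means meets neither condition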;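 further: 0% = median of neutral control wells and 100% = median of positive control wells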
The depositor's hits bear a star; ? = inconclusive; · = no result given; + = active, no number. Most compounds without a hit are left out; they make up all but 6.7% or so of the library.

SMILES	Pf Dd2 inh	C diff HTS	T cruzi growth-1	T cruzi growth-2	T cruzi growth-3	NIH3T3 tox	3T3 cytotox 2
CN(C)C(=O)C[C@H]1CC[C@H](NC(=O)C2CCOCC2)[C@@H](CO)O1	-2	·	3	·	·	·	·
COc1ccc(S(=O)(=O)N(C)C[C@@H]2OCCCC[C@@H](C)Oc3ccc(N(C)C)cc3C(=O)N([C@@H](C)CO)C[C@H]2C)cc1	-36	-1	5	·	·	·	·
COCC(=O)Nc1ccc2c(c1)C(=O)N(C)[C@H]1CC[C@@H](CC(=O)NCc3ccccc3F)O[C@@H]1CO2	-3	0	-4	·	·	·	·
COc1ccc(NC(=O)N(C)C[C@@H]2Oc3ccc(NC(=O)Nc4ccc(F)cc4)cc3CC(=O)N([C@@H](C)CO)C[C@@H]2C)cc1	-3	1	15	·	·	·	·
CCS(=O)(=O)N1CC2(CN[C@H](CO)c3c2c2ccc(OC)cc2n3C)C1	24	·	·	·	·	·	·
COc1ccc(NC(=O)Nc2ccc3c(c2)C(=O)N([C@H](C)CO)C[C@H](C)[C@@H](CN(C)C(=O)Nc2ccc(C(F)(F)F)cc2)OCCCC[C@@H](C)O3)cc1	-66	-8	112	·	·	·	·
Cc1noc(C)c1S(=O)(=O)Nc1ccc2c(c1)C(=O)N([C@H](C)CO)C[C@@H](C)[C@H](CN(C)Cc1ccc(C(F)(F)F)cc1)OCCCC[C@@H](C)O2	-67	8	106*	88	112*	25	105*
C[C@@H]1CCCCO[C@@H](CN(C)S(=O)(=O)c2ccc(F)cc2)[C@H](C)CN([C@@H](C)CO)C(=O)c2cc(NC(=O)Nc3cccc4ccccc34)ccc2O1	-42	-4	88	·	·	·	·
CCCC#Cc1ccc2c(c1)O[C@H](CN(C)Cc1cccnc1)[C@@H](C)CN([C@H](C)CO)S2(=O)=O	-22	6	123*	106*	104*	32	92*
O=C(Nc1ccc(F)cc1)Nc1ccc2c(c1)[C@H]1C[C@@H](CC(=O)N3CCCCC3)O[C@@H](CO)[C@H]1O2	-67	2	111*	18	-5	-7	-1
O=C(C[C@@H]1CC[C@@H](NS(=O)(=O)c2ccc(F)cc2)[C@@H](CO)O1)NC1CCCCC1	4	1	·	·	·	·	·
C[C@@H]1CCCCO[C@@H](CN(C)Cc2ccc3c(c2)OCO3)[C@@H](C)CN([C@@H](C)CO)C(=O)c2cc(NS(=O)(=O)c3ccc(Cl)cc3)ccc2O1	-23	·	93	·	·	·	·
CC(=O)N(C)C[C@@H]1Oc2cc(C#CC3CCCCC3)ccc2S(=O)(=O)N([C@H](C)CO)C[C@H]1C	-54	-16	?	108*	93	32	64*
CCCNC(=O)N1[C@@H](C#N)[C@@H](c2ccc(-c3cccc(OC)c3)cc2)[C@@H]1CO	-35	7	98*	99*	39	16	51*
CCCNC(=O)N(C)C[C@H]1Oc2cc(C#CCN(C)C)ccc2S(=O)(=O)N([C@@H](C)CO)C[C@@H]1C	-4	-4	?	88	36	-24	-20
C[C@@H]1CCCCO[C@H](CN(C)C(=O)Nc2ccc(C(F)(F)F)cc2)[C@H](C)CN([C@H](C)CO)C(=O)c2cc(NS(=O)(=O)c3cccs3)ccc2O1	-84*	12	98*	103*	112*	15	-1
COc1ccc(C#Cc2ccc([C@@H]3[C@@H](CO)N4CCCCN(S(=O)(=O)c5ccccc5)C[C@H]34)cc2)cc1	-49	11	67	·	·	·	·
C[C@H](CO)N1C[C@H](C)[C@H](CN(C)C(=O)Nc2ccc3c(c2)OCO3)OCCCC[C@H](C)Oc2ccc(NC(=O)Nc3cccc4ccccc34)cc2C1=O	39	-3	62	·	·	·	·
COc1ccc2c3c([nH]c2c1)[C@H](CO)N(C(=O)CN(C)C)CC31CCN(CC2CC2)CC1	3	10	·	·	·	·	·
Cc1ccc(S(=O)(=O)N(C)C[C@@H]2OCCCC[C@H](C)Oc3ccc(NS(=O)(=O)c4cccs4)cc3C(=O)N([C@@H](C)CO)C[C@H]2C)cc1	-55	·	106*	?	8	3	24
C[C@H](CO)N1C[C@H](C)[C@@H](CN(C)CC2CCCCC2)OCCCC[C@H](C)Oc2ccc(N(C)C)cc2C1=O	-10	5	99*	110*	83	-11	14
O=C(NC[C@@H]1N[C@@H](CO)[C@@H]1c1ccc(C2=CCCC2)cc1)c1ccccc1	-27	51	113*	108*	82	39*	107*
COc1ccc(CN(C)C[C@H]2OCCCC[C@H](C)Oc3ccc(NS(=O)(=O)c4cccs4)cc3C(=O)N([C@H](C)CO)C[C@H]2C)cc1	-57	0	93	·	·	·	·
COCC#Cc1ccc2c(c1)O[C@@H](CN(C)S(=O)(=O)c1ccc(C)cc1)[C@H](C)CN([C@H](C)CO)S2(=O)=O	-65	1	67	·	·	·	·
O=C(C[C@@H]1C[C@H]2c3cc(NC(=O)Nc4ccccc4F)ccc3O[C@H]2[C@H](CO)O1)NCc1ccccn1	-6	0	·	·	·	·	·
SMILES	Pf Dd2 inh	C diff HTS	T cruzi growth-1	T cruzi growth-2	T cruzi growth-3	NIH3T3 tox	3T3 cytotox 2
COc1cccc(S(=O)(=O)N2CCCCN3[C@H](CO)[C@H](c4ccc(-c5cncnc5)cc4)[C@@H]3C2)c1	33	8	36	·	·	·	·
C[C@H]1CN([C@@H](C)CO)C(=O)c2ccccc2-c2ccccc2CO[C@H]1CN(C)C(=O)Nc1ccnc(N2CCOCC2)c1	6	-5	105*	101*	77	6	33*
COc1ccc(CN(C)C[C@@H]2OCCCC[C@H](C)Oc3ccc(NC(=O)Nc4ccc5c(c4)OCO5)cc3C(=O)N([C@H](C)CO)C[C@@H]2C)cc1	-68	·	101*	94	106*	30	107*
C[C@H]1CCCCO[C@@H](CN(C)C(=O)C2CCCCC2)[C@@H](C)CN([C@@H](C)CO)C(=O)c2cc(NC(=O)Nc3ccc(F)cc3)ccc2O1	-85*	-4	?	111*	24	-7	7
C[C@@H]1CCCCO[C@@H](CN(C)CC2CCCCC2)[C@@H](C)CN([C@@H](C)CO)C(=O)c2cc(NC(=O)Nc3ccc4c(c3)OCO4)ccc2O1	-66	-3	92	·	·	·	·
COc1ccccc1-c1ccc2c(c1)O[C@H](CN(C)C(=O)c1ccccc1)[C@H](C)CN([C@H](C)CO)S2(=O)=O	-35	-2	10	·	·	·	·
CN1C(=O)c2cc(NC(=O)c3cccs3)ccc2OC[C@@H]2O[C@H](CC(=O)N3CCCCC3)CC[C@@H]21	9	·	69	·	·	·	·
COc1ccc2c3c(n(C)c2c1)[C@H](CO)N(C(=O)CN(C)C)CC31CCN(Cc2cccnc2)CC1	-78	68	·	·	·	·	·
C[C@@H]1CN([C@H](C)CO)C(=O)c2cc(NS(C)(=O)=O)ccc2O[C@@H](C)CCCCO[C@@H]1CN(C)C(=O)C1CCCCC1	-13	3	19	·	·	·	·
Cc1cccc(-c2ccc([C@H]3[C@@H](CO)N4CCCCN(C(=O)c5ccc6c(c5)OCO6)C[C@@H]34)cc2)c1	9	-5	?	111*	99*	?	90*
